The compounds below were run on Odoribacter splanchnicus (assay: growth AUC relative to DMSO control (median of replicates) (fraction); higher = more growth (less inhibition), active = hit call of the paper). Settings: 20 µM; 24 h;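 active = AUC reduced over 20% with Padj below 0.05 in at least 2 of 3 replicates; inactive = otherwise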.
Method in brief: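 Hourly OD600 readings over 24 h tracked anaerobic gut bacterial monocultures grown at 37 °C in mGAM from OD600 0.05 with 20 µM compound (1% DMSO). After the minimum OD was set to 0, area under the growth curve was normalised to the plate median of solvent-only wells, or to row and column medians on the industrial chemical plate. Values are medians of three biological replicates grown on separate days.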
In the case of O=C(O)Cc1c(Cl)ccc(Cl)c1Cl, the “growth AUC” value is reported as 0.946 (inactive).
COc1cc(OC)c(Cl)cc1N was tested, and the “growth AUC” value was 1.04 (inactive).
In the case of O=S(Cc1ccc(Cl)cc1)c1ccc(Cl)cc1 (configuration not stated), the “growth AUC” value is reported as 1.01 (inactive).
For Cc1cc(C)c(C2=C(O)C3(CCCC3)OC2=O)c(C)c1, the “growth AUC” value was 0.563 (active).
For CN(C)C(=O)c1cccnc1S(N)(=O)=O, the “growth AUC” value was 1.02 (inactive).
CCCN(CCOc1c(Cl)cc(Cl)cc1Cl)C(N)=O was tested, and the “growth AUC” value was 0.978 (inactive).
For Cc1nn(C)c(OCC(=O)c2ccccc2)c1C(=O)c1ccc(Cl)cc1Cl, the “growth AUC” value was 0.961 (inactive).
With CC(C)(C)Nc1nc(N)nc(Cl)n1 the “growth AUC” value was 0.995 (inactive).
COC(=O)c1c(Cl)nn(C)c1S(=O)(=O)NC(=O)Nc1nc(OC)cc(OC)n1 was tested, and the “growth AUC” value was 0.999 (inactive).
For [S], the “growth AUC” value was 1.03 (inactive).
CCCCCCCCc1c(CC)nc2ncnn2c1N was tested, and the “growth AUC” value was 0.989 (inactive).
Cn1cc(C(=O)Nc2ccccc2-c2cc(F)c(F)c(F)c2)c(C(F)F)n1 was tested, and the “growth AUC” value was 0.964 (inactive).
CCCOc1nc2ccc(I)cc2c(=O)n1CCC was tested, and the “growth AUC” value was 1.05 (inactive).
For CNc1nc(NC(C)C)nc(SC)n1, the “growth AUC” value was 0.984 (inactive).
CC(C)(C)[C@@H](O)[C@@H](Cc1ccc(Cl)cc1)n1cncn1 (mixture of isomers) was tested, and the “growth AUC” value was 1.13 (inactive).
Cc1ccc2c(c1)[C@H](Nc1nc(N)nc(C(C)F)n1)[C@@H](C)C2 (some centres not stated) was tested, and the “growth AUC” value was 0.902 (inactive).
In the case of CCN(CC)c1nc(C)cc(=O)[nH]1, the “growth AUC” value is reported as 1.03 (inactive).
